Experimental findings from PubChem BioAssay are described below.

A short description of assay [1]: compounds binding Alexa647 anti-His antibody – biochemical, small-molecule microarray, 635 nm fluorescence, artefact control for SMM control protein annotation, primary screen (AID 1128).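 Note: score merges feature fluorescence with signal-to-noise for each printed compound spot.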 The following applies: higher = more signal.
Assay [2] has as its system Human papillomavirus type 1a E7 protein (residues 1-88). As to the kind of experiment: HPV1a E7 small-molecule binders, primary screen, biochemical, small-molecule microarray, residues 1-88, 635 nm (AID 1129). The following applies: small-molecule microarray binding, fluorescence 635 nm; higher = more signal.
In assay [3] the target is Focal adhesion kinase 1 (Homo sapiens) (UniProt Q05397). The assay can be described thus: PTK2 protein binding on printed compound slides – biochemical, small-molecule microarray, 635/667 nm fluorescence, BSA, DTT, primary screen (AID 1130).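 Note: composite of spot emission at 667 nm and signal to noise over triplicate slides.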 The following applies: 635 nm fluorescence, higher = more signal.
Assay [4] deals with Fibrinogen (Alexa647-labelled). As to the kind of experiment: Alexa647-fibrinogen binding to printed small molecules – biochemical, small-molecule microarray, 635/667 nm fluorescence, artefact control for SMM control-protein annotation, profiling panel (AID 1131).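 Note: z-score merges 667 nm fluorescence with per-spot signal-to-noise over triplicate slides.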 The note with it: fibrinogen-A647 binding fluorescence, higher = more signal.
For assay [5], the target named is Follistatin (Homo sapiens) (UniProt P19883). The assay can be described thus: FST protein binding to printed compounds – biochemical, small-molecule microarray, 635/667 nm fluorescence, primary screen (AID 1132). The following applies: 635 nm fluorescence, higher = more signal.
Assay [6] has as its target Fibroblast growth factor 2 (Homo sapiens) (UniProt P09038). As to the kind of experiment: basic fibroblast growth factor binding to printed compounds – biochemical, small-molecule microarray, 635/667 nm fluorescence, primary screen (AID 1133). The note with it: FGF2, fluorescence 635/667, higher = more signal.
Assay [7] can be described thus: JC-1 mitochondrial potential readout, lung cancer cells – cell-based, A549, JC-1 fluorescence, basal, 24 h, 100 nL, profiling panel (AID 1138).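 Note: A549 lung adenocarcinoma cells under basal conditions with no added stimulus; test concentration not given here.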 The following applies: higher = more signal.
For a further assay, the system named is Lefty1. As to the kind of experiment: Lefty1 protein binding to printed compounds – biochemical, small-molecule microarray, 635/667 nm fluorescence, primary screen (AID 1139). The following applies: fluorescence 635/667, higher = more signal.
Assay [8] has as its system wheat germ agglutinin (Triticum aestivum), Alexa647-labelled. As to the kind of experiment: Alexa647-WGA lectin binding to printed small molecules – biochemical, small-molecule microarray, 635/667 nm fluorescence, artefact control for SMM control-protein annotation, profiling panel (AID 1140).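 Note: score merges 667 nm feature emission with signal to noise over triplicate slides.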 The note with it: WGA-A647 binding, 635 nm fluorescence, higher = more signal.

The target of assay [9] is Luciferin 4-monooxygenase (Photinus pyralis) (UniProt P08659). The assay can be described thus: inhibition of purified Photinus pyralis luciferase – biochemical, luminescence, purified enzyme, 2006 set, primary screen (AID 1141).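 Note: cell-free assay with purified firefly luciferase at 100 ng per well in PBS; test concentration not given here.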 The following applies: purified firefly luciferase, SteadyGlo luminescence, 30 min; higher = more signal, called active from +8 up or from −8 down.

For assay [10], the system named is Wnt5a (protein binding on small-molecule microarray). As to the kind of experiment: small molecules binding Wnt5a protein – biophysical, small-molecule microarray, 635/667 nm fluorescence, primary screen (AID 1142).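 Note: fluorescence read at 667 nm with signal to noise per printed feature.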 The following applies: 635 nm fluorescence, higher = more signal.
A short description of assay [11]: ATP-based viability of Huh7 replicon cells – cell-based, CellTiter-Glo luminescence, basal, 48 h, cytotoxicity control for HCV replication inhibitor project, primary screen (AID 1143).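 Note: Huh7 hepatoma cells carrying a hepatitis C replication reporter with no stimulus; test concentration not given here.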 The note with it: higher = more signal, called active from +8 up or from −8 down.
A short description of assay [12]: Pseudomonas biofilm growth suppression – PAO1 strain, BacTiter-Glo luminescence, LB-PBS, primary screen (AID 1144). The following applies: P. aeruginosa PAO1 biofilm, 12 h, higher = more signal.
Assay [13] can be described thus: basal CRE-LacZ reporter activity in PC12 – cell-based, unstimulated, primary screen (AID 1145). The following applies: no forskolin, luminescence, 4.5 h, higher = more signal, called active from +8 up or from −8 down.
Assay [14] is described as follows: forskolin-driven CRE-LacZ activity in PC12 – cell-based, CRE-LacZ reporter, forskolin-stimulated, primary screen (AID 1146).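 Note: PC12 cells with 6xCRE LacZ reporter stimulated by forskolin 10 µM; beta-galactosidase reporter signal reflecting CREB driven transcription.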 The following applies: luminescence, 4.5 h, higher = more signal, called active from +8 up or from −8 down.
The target of assay [15] is Streptavidin (Streptomyces avidinii) (UniProt P22629). The assay can be described thus: compounds binding control protein streptavidin – biophysical, small-molecule microarray, 635/667 nm fluorescence, artefact control for SMM compound annotation, primary screen (AID 1147).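 Note: signal reflects streptavidin binding to arrayed compounds as a control protein.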 The note with it: higher = more signal.
The nature of assay [16]: probe aInhba binding on compound microarray – biochemical, small-molecule microarray, 635/667 nm fluorescence, primary screen (AID 1148).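 Note: score merges 667nm spot fluorescence with signal-to-noise for antibody binding to printed compounds.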 The following applies: higher = more signal.
Assay [17] has as its target Torsin-1A (Homo sapiens) (UniProt O14656). The assay can be described thus: TOR1A wild-type binding on microarray – cell lysate, small-molecule microarray, lysate, 635/667 nm, primary screen (AID 1149). The note with it: COS7 hTOR1A-WT lysate, 635 nm fluorescence, higher = more signal.
For assay [18] the target is unchanged. As to the kind of experiment: torsin A mutant lysate binding on microarrays – cell lysate, small-molecule microarray, COS7 lysate, 635/667 nm fluorescence, primary screen (AID 1150).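 Note: score pools 667 nm emission and signal to noise measuring lysate protein binding.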 The note with it: COS7 hTOR1A mutant lysate, 635 nm fluorescence, higher = more signal.
For assay [19], the system named is Sonic hedgehog protein (Shh). The assay can be described thus: Sonic hedgehog microarray binding compounds – biochemical, small-molecule microarray, 635/667 nm fluorescence, primary screen (AID 1151).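 Note: Shh protein binding to compounds spotted on small-molecule microarray slides; score combines spot fluorescence intensity with signal-to-noise across triplicate slides.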 The note with it: 635 nm fluorescence, higher = more signal.

Activity calls are given as the source filed them. Unless noted, the rule behind the calls is not given here.

Sequence of Follistatin (Homo sapiens) (P19883 whole entry, looked up): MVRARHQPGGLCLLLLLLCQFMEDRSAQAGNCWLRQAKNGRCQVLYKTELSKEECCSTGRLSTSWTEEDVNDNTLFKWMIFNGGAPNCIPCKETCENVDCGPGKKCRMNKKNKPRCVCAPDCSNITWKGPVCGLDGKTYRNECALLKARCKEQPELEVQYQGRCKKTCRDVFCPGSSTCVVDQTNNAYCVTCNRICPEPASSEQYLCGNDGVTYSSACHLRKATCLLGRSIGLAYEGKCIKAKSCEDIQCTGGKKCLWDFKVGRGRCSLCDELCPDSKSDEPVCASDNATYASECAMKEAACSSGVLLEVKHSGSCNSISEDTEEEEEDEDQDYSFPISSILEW
Sequence of Fibroblast growth factor 2 (Homo sapiens) (P09038 whole entry, looked up): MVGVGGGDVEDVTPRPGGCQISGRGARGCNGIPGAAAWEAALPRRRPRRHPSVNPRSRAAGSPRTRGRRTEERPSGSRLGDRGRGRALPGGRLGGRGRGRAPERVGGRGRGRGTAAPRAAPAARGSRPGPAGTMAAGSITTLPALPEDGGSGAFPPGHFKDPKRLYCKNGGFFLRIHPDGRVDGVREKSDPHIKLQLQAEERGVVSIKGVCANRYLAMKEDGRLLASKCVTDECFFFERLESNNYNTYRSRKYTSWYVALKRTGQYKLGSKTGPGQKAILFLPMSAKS
Sequence of Streptavidin (Streptomyces avidinii) (P22629 whole entry, looked up): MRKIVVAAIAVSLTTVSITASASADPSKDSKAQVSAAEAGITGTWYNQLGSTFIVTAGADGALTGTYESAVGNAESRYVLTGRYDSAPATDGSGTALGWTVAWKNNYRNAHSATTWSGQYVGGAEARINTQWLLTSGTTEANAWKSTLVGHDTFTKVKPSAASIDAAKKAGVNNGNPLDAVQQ
Sequence of Focal adhesion kinase 1 (Homo sapiens) (Q05397 whole entry, looked up): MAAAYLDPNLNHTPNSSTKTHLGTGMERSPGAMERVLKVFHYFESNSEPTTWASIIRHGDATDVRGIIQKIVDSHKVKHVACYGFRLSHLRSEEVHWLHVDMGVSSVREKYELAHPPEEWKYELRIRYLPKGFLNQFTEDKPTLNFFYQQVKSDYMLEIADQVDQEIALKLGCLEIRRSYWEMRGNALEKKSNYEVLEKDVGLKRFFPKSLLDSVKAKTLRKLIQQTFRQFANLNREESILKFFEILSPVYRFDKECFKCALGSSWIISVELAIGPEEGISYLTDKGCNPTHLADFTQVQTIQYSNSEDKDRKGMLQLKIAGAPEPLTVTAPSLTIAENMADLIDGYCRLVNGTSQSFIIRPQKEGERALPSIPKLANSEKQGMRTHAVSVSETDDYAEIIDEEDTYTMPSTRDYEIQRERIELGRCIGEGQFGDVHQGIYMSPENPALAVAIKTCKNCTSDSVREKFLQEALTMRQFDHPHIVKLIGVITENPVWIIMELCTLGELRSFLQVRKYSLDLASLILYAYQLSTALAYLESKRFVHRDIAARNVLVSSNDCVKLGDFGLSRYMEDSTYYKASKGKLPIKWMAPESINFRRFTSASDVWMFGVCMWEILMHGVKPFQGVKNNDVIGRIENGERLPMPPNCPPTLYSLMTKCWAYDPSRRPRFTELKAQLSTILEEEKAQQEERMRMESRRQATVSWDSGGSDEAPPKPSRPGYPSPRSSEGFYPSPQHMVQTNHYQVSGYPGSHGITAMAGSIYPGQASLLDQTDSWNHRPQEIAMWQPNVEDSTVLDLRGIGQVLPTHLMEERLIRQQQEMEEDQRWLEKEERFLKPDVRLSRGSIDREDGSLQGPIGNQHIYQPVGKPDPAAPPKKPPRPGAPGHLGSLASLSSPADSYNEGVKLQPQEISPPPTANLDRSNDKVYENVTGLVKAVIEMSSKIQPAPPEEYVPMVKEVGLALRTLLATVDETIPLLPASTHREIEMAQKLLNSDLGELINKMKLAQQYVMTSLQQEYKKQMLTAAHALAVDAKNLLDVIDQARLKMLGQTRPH
Sequence of Torsin-1A (Homo sapiens) (O14656 whole entry, looked up): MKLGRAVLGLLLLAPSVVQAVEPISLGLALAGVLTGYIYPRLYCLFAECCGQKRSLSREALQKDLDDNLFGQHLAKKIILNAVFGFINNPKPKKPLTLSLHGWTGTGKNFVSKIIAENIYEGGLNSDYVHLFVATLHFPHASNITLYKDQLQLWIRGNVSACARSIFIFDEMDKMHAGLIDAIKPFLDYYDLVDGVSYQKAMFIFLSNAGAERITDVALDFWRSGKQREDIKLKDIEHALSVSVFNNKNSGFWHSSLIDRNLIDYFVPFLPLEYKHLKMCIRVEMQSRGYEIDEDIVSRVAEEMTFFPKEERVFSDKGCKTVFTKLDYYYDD
Sequence of Luciferin 4-monooxygenase (Photinus pyralis) (P08659 whole entry, looked up): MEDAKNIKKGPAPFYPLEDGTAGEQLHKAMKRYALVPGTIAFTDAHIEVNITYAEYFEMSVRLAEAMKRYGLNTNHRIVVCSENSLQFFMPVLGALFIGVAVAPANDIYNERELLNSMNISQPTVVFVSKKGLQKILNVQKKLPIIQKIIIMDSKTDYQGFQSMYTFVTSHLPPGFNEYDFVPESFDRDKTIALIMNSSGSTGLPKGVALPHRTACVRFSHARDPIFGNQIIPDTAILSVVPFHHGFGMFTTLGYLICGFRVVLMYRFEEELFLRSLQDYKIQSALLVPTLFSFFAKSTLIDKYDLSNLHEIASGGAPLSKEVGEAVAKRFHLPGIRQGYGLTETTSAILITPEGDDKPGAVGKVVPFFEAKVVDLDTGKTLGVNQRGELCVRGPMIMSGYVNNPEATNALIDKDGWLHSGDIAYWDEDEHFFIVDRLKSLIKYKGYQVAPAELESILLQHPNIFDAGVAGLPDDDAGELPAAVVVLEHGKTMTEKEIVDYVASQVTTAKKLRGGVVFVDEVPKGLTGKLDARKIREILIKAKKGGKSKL

Consider `CO[C@H]1O[C@H](CO)[C@@H](OC(=O)c2ccc(Br)cc2)[C@@H]2OC(=O)[C@@H](Cc3ccc4ccccc4c3)C/C=C/C[C@H](Cc3ccc4ccccc4c3)C(=O)O[C@@H]12`, for which the composite z-score was 1.4 in assay [1]; 1.2 in assay [2]; 0.337 in [3]; -0.216 in assay [4]; 0.395 in assay [5]; -0.311 in assay [6]. The composite z-score in the assay with Lefty1 is -0.345; in [8], 0.691; in assay [10], 0.18; in [15] it was 0.48; in [16] it was -0.103; with Torsin-1A (Homo sapiens) [17] it was 0.0121. For the same compound, the results for the composite z-score (with Torsin-1A (Homo sapiens) [18]; in assay [19]) were 0.625 and -0.219, respectively. Moreover, the z-score in assay [7] is 1.59; in assay [9], -1.28 (inactive); in [11], -2.88 (inactive); in assay [12] it was 0.4 (inactive); in assay [13] it was 0.139 (inactive); in assay [14], -0.433 (inactive).
`C=C[C@H](COC(C)=O)NS(=O)(=O)c1ccc(Br)cc1`: the composite z-score in assay [1] is 0.207; in assay [2], -0.575; in assay [3], -0.0533; in [4] it was 0.382; in [5], 1.27; in assay [6] it was -0.0651. Further, the composite z-score was 0.17 in the assay with Lefty1; 0.146 in assay [8]; -0.0966 in assay [10]; 1.16 in assay [15]; -0.0762 in assay [16]; 0.119 with Torsin-1A (Homo sapiens) [17]. Moreover, the results for the composite z-score (with Torsin-1A (Homo sapiens) [18]; in [19]) were -0.214 and 0.382, respectively. Besides, the z-score was 0.695 in assay [7]; -0.503 (inactive) in assay [9]; 0.0651 (inactive) in assay [11]; -0.0168 (inactive) in [12]; 0.26 (inactive) in assay [13]; 0.678 (inactive) in assay [14].
For `O=C1O[C@@H](c2ccccc2)[C@@H](c2ccccc2)N2[C@@H](c3ccc(O)cc3)[C@]3(C(=O)Nc4ccc(C#CCCO)cc43)[C@@H](C(=O)Nc3nc4ccccc4s3)[C@H]12`, the composite z-score in [1] came to 0.709; in assay [2] it was 1.23; in assay [3], 0.31; in assay [4], 0.682; in assay [5], 1.25; in assay [6], 1.01. Besides, the composite z-score with Lefty1 is 0.531; in assay [8] it was 0.552; in [10], 0.106; in [15] it was 0.103; in [16], 0.0471; with Torsin-1A (Homo sapiens) [17], -0.363. Also, the composite z-score came out at 0.897 with Torsin-1A (Homo sapiens) [18] and 0.756 in assay [19]. Moreover, the z-score in assay [7] is -2.38; in [9], -0.155 (inactive); in [11], -0.486 (inactive); in assay [12], 0.422 (inactive); in [13] it was -0.195 (inactive); in assay [14], 1.93 (inactive).
`Cc1c(NC(=O)/C(C#N)=C/C=C/c2ccc(N(C)C)cc2)c(=O)n(-c2ccccc2)n1C`: the composite z-score in assay [1] was found to be 1.61; in [2], 1.18; in [3], 0.0505; in assay [4], 0.449; in [5], 0.763; in assay [6] it was 0.492. The composite z-score was 0.517 in the assay on Lefty1; 1.04 in [8]; 0.48 in assay [10]; 0.96 in [15]; 0.264 in [16]; 0.314 with Torsin-1A (Homo sapiens) [17]. Also, the composite z-score was 0.288 with Torsin-1A (Homo sapiens) [18] and 0.259 in [19]. The z-score in [7] is 1.43; in [9] it was -3.99 (inactive); in assay [11], -0.853 (inactive); in assay [12], 2.09 (inactive); in assay [13], 0.595 (inactive); in [14] it was -1.4 (inactive).
Regarding `C=C[C@@H](C)[C@H](OC(=O)Nc1ccc(SC)cc1)c1ccc(OCCO)cc1`, the composite z-score is -0.0489 in [1]; -0.784 in assay [2]; 0.31 in [3]; -1.64 in assay [4]; 0.229 in [5]; -0.549 in assay [6]. The composite z-score in the assay on Lefty1 is 0.0878; in [8], 0.782; in assay [10], -0.403; in assay [15] it was -0.936; in assay [16], -0.259; in the assay with Torsin-1A (Homo sapiens) [17] it was -0.582. Also, the results for the composite z-score (in the assay with Torsin-1A (Homo sapiens) [18]; in assay [19]) were 0.695 and 0.182, respectively. Further, the z-score in assay [7] is -0.497; in assay [9], -4.77 (inactive); in assay [11], -0.957 (inactive); in [12], -1.37 (inactive); in assay [13] it was 0.861 (inactive); in assay [14], -0.97 (inactive).
